This passage reports AC50 and activity, negative = inhibition results from PubChem BioAssay AID1851 (National Center for Advancing Translational Sciences (NCATS), 2009).

SMILES strings stand for the structures. Where “and” joins values, the source holds several entries; their conditions need not be identical. Equal values may be shown once. The campaign covered roughly 16,000 compounds. About 5,100 (32%) were called active. Roughly 25% stayed inconclusive and do not appear here. Calls follow the shape of the dose curve; as a rule, active = well fitted curve in the direction sought with a large enough effect; inconclusive = small, poorly fitted or top-dose-only effect, or effect the other way; inactive = no such curve, though single readings can be large or run the other way. This is one part of the list.
% is scaled to controls: 0 for no effect and ±100 for the full control effect.

In the assay the target is Cytochrome P450 3A4 (Homo sapiens) (UniProt P08684). The assay is described as follows: Cytochrome panel assay with activity outcomes. The settings on record: recombinant CYP, pro-luciferin dealkylation, luminescence, p450-cyp3a4; series mostly up to 57.1 µM.
Chain of Cytochrome P450 3A4 (Homo sapiens) (P08684 whole entry, looked up): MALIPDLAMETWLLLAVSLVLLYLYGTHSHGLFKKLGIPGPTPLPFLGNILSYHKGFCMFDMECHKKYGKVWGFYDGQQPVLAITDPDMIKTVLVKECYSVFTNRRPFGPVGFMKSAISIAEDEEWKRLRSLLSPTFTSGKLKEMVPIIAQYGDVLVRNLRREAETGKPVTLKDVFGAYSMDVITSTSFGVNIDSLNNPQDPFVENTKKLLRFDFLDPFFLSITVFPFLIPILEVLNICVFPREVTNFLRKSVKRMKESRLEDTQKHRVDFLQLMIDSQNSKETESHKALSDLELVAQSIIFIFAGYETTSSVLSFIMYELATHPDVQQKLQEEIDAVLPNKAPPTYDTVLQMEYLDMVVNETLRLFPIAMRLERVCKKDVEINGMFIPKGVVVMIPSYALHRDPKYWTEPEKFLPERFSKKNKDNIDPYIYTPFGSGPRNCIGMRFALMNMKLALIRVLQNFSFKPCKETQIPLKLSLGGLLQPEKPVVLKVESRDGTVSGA
For the compound `Cc1nn(-c2ccc(F)cc2)c(C)c1NS(=O)(=O)c1ccc2ccccc2c1`, the AC50 was 4.47 µM (active).

For `CC(C)(C)NC[C@H](O)COc1cccc2[nH]c(=O)[nH]c12`, the AC50 entry was “inactive”. On the same count and under the same terms, the result for `COc1cc(-c2nnc(SCC3(c4ccc(Br)cc4)OCCO3)o2)cc(OC)c1OC` reads 12.6 µM (active). For `C[C@H](C(=O)O)c1cccc(Oc2ccccc2)c1`, the AC50 entry is “inactive”. Same read-out and setting: the result for `O=C(Nc1cccc(C(=O)Nc2ccc(S(=O)(=O)O)c3cc(S(=O)(=O)O)cc(S(=O)(=O)O)c23)c1)Nc1cccc(C(=O)Nc2ccc(S(=O)(=O)O)c3cc(S(=O)(=O)O)cc(S(=O)(=O)O)c23)c1` reads “inactive”.

With `COc1ccc([N+](=O)[O-])cc1NC(=O)CC(C)c1ccccc1` (configuration not stated), the AC50 is 7.08 µM (active).

Regarding `c1csc(CNc2ncncc2-c2ccoc2)c1`, the AC50 was 2 µM (active). The same measure, in the same setting: the result for `COCCn1c(=O)c(-c2cccc(C#N)c2)nc2cnc(N3CCNCC3)nc21` reads 20 µM (active). Regarding `N=C(N)c1ccccc1`, the AC50 entry is “inactive”. Still for that read-out and setting: next, `Cc1nn(Cc2c(F)c(F)c(F)c(F)c2F)c(C)c1NC(=O)c1cccc(COc2ccccc2Cl)c1`: 3.98 µM (active); `CN(C)S(=O)(=O)c1ccc(NC(=O)COC(=O)c2ccccn2)cc1`: “inactive”. For the compound `COc1cccc(Nc2ncc3nc(C)c(=O)n(Cc4cccs4)c3n2)c1`, the AC50 was 3.98 µM (active). For the compound `Cc1cccc(CCNc2nc3ccccc3n3nnnc23)c1`, the AC50 result is “inactive”. Same read-out and setting: the result for `Cn1c(/C=N/NC(=O)c2ccccc2Br)nc2ccccc21` reads 10 µM (active); that for `CC#CCCCC(=O)Nc1ccc(C(=O)O)cc1`, “inactive”; that for `CCOC(=O)Cn1nnc2c(sc3nc4c(c(-c5ccc(Cl)cc5)c32)CCC4)c1=O`, “inactive”. For the compound `FC(F)(F)c1ccccc1-c1cc(NCCN2CCOCC2)ncn1`, the AC50 result is “inactive”. Regarding `COc1ccc(OC)c2[nH]c(=O)c(CCNS(=O)(=O)c3ccc(C)cc3)cc12`, the AC50 is 7.94 µM (active). As for `FC(F)(F)c1cnc(N2CCC(=NOCc3ccc(Cl)cc3)CC2)c(Cl)c1`, the AC50 entry is “inactive”. On the same count and under the same terms, the result for `Cc1ccc(S(=O)(=O)CC#CCOC(=O)c2ccc([N+](=O)[O-])cc2)cc1` reads 15.8 µM (active). As to `O=C(O)CCc1ccc(-c2ccc(Cl)cc2)n1CCC(=O)O`, the AC50 entry is “inactive”. As to `COc1ccc(C(Cl)=C(c2ccc(OC)cc2)c2ccc(OC)cc2)cc1`, the AC50 result is “inactive”. `C[C@H](N)CCCC(C)(C)O`: the activity, negative = inhibition is -5.82% [at 25.6 µM] (inactive).

With `CCOC(=O)C(C)(C)[C@H](O)C(C)C`, the activity, negative = inhibition is 2.08% [at 11.4 µM] (inactive). The same measure, in the same setting: the result for `Cc1ccc2[nH]c3c(N4CCc5ccccc5C4)ncnc3c2c1` reads -19.7% [at 2.29 µM] (inactive). Consider `O=C(O)c1cccnc1SCC(=O)N1CCCCCC1`, for which the AC50 entry is “inactive”. On the same count and under the same terms, the result for `COc1cccc(Cn2c(=O)c(-c3cc(F)cc(F)c3)nc3cnc(N4CCNCC4)nc32)c1` reads 25.1 µM (active).

In the case of `O=S(=O)(c1ccccc1)N1CCC[C@@]2(CCN(c3ccccc3)C2)C1`, the AC50 is 5.01 µM (active).

Regarding `C/C(=N/O)c1ccc2cc(Br)c3ccccc3c2c1`, the activity, negative = inhibition was -23.8% [at 11.4 µM] (inactive). For `C[N+]1(C)CCc2cc3c(cc2[C@@H]1[C@@H]1C(=O)Oc2c1ccc1c2OCO1)OCO3`, the AC50 is 12.6 µM (active) and 15.8 µM (active). Take `O=S(=O)(Nc1ccc2oc(-c3ccccc3)nc2c1)c1ccccc1`: the activity, negative = inhibition is -16% [at 2.29 µM] (inactive).

Turning to `O=C(CC1C(=O)N(c2ccc(Cl)cc2)C(=S)N1CCc1ccncc1)Nc1ccc(F)cc1` (configuration not stated), the AC50 was 1.26 µM (active). `CCn1cc(C(=O)O)c(=O)c2cc(F)c(N3CCN[C@@H](C)C3)c(F)c21`: the AC50 entry was “inactive”. Still for that read-out and setting: the result for `N[C@@H](C(=O)O)c1ccc(O)c(C(=O)O)c1` reads “inactive”. For `Cc1n[nH]c(C)c1S(=O)(=O)N1CCC(C(=O)O)CC1`, the activity, negative = inhibition is 3.15% [at 11.4 µM] (inactive). Still for that read-out and setting: next, `COCCCNC(=O)C1CCC(=O)N1Cc1ccccc1Cl` (configuration not stated): -20.1% [at 11.4 µM] (inactive). For `Cc1n[nH]c(C)c1S(=O)(=O)N1CCOCC1`, the AC50 entry was “inactive”. Still for that read-out and setting: next, `CN(C)c1ncc2nc(-c3cccs3)c(=O)n(CCc3ccccc3)c2n1`: “inactive”. As for `O=C(Oc1ccccc1)N1CCC2(CCCN(c3ccccn3)C2)CC1`, the AC50 is 25.1 µM (active). On the same count and under the same terms, next, `CN(C)S(=O)(=O)Oc1ccc(Cl)cc1C(=O)Nc1cccc(C(F)(F)F)c1`: 12.6 µM (active); `O=C(c1cc(-c2ccncc2)nc2ccccc12)N1CCN(c2ccc(N3CCOCC3)nn2)CC1`: 1.58 µM (active); `Cc1ccc(Oc2cc(N3CCOCC3)nc(-c3ccccc3)n2)cc1`: 14.1 µM (active). Regarding `Cc1cc(C(F)(F)F)n2nc(-c3cnn(C)c3C(F)(F)F)c(Cl)c2n1`, the AC50 entry is “inactive”. The same measure, in the same setting: the result for `C=CCNc1nc(-c2ccc(Cl)cc2)cs1` reads 14.1 µM (active). For the compound `CNc1cc(-c2ccccc2CN(C)C)ncn1`, the AC50 entry was “inactive”. Same read-out and setting: the result for `CCOc1ccc(-n2c(SCC(=O)Nc3ccccc3C)n[nH]c2=O)cc1` reads 12.6 µM (active); that for `O=C(c1cc(C(F)(F)F)cc(C(F)(F)F)c1)N1CCC[C@@]2(CCN(Cc3ccncc3)C2)C1`, 0.501 µM (active). Take `CC(CC(=O)Nc1ccc(Cl)c([N+](=O)[O-])c1)c1ccccc1` (configuration not stated): the AC50 is 10 µM (active). Same read-out and setting: next, `CCC(Sc1nc(C)cc(=O)[nH]1)C(=O)Nc1nc2c(s1)CCCC2` (configuration not stated): 14.1 µM (active). The same measure, in the same setting: next, `CCC(CC)C(=O)Nc1c2cnn(-c3ccccc3)c2nc(=O)n1-c1ccccc1`: “inactive”. For `CC1=NCC[N@@+]1(CCc1ccccc1)Cc1ccccc1`, the activity, negative = inhibition is -18.6% [at 11.4 µM] (inactive). The same measure, in the same setting: the result for `Cc1ccc(S(=O)(=O)O[C@@H]2[C@H]([C@@H]3COC(C)(C)O3)O[C@H]3OC(C)(C)O[C@@H]32)cc1` reads -4.72% [at 11.4 µM] (inactive).

Turning to `O=c1cc(-c2ccccc2)[nH]c2nc(Cl)ccc12`, the AC50 entry was “inactive”. Regarding `COc1ccc(/C(C)=N/NC(=O)c2ccc(CSc3cccc4cccnc34)cc2)cc1OC`, the AC50 was 3.16 µM (active). Consider `CC(=O)Nc1cccc(N2C(=O)CCC2=O)c1`, for which the AC50 result was “inactive”. `C[C@H](O/N=C1/[C@H]2O[C@@H]2[C@@H](O)[C@H]2[C@H]1CCn1c(=O)n(-c3ccccc3)c(=O)n12)c1cn([C@H]2COC[C@H]2O)nn1`: the activity, negative = inhibition is -7.71% [at 11.4 µM] (inactive). Take `O=C(O)[C@@H]1[C@@H](C(=O)Nc2ccccc2)[C@@H]2C=C[C@@H]1O2`: the activity, negative = inhibition was -5.39% [at 11.4 µM] (inactive).

With `CC(C)C(=O)NCCc1nc2ccccc2n1CCCOc1ccc(Cl)cc1`, the AC50 was 11.2 µM (active). For `COC(=O)C1CCC(C)(C(=O)Nc2ccccc2)C1(C)C` (configuration not stated), the activity, negative = inhibition was -9.58% [at 11.4 µM] (inactive). Regarding `O=S(=O)(O)[C@@H](c1ccccc1)[C@@H](O)c1ccccc1`, the activity, negative = inhibition was -6.22% [at 11.4 µM] (inactive).

Take `O=C(O)CCCc1ccc2ccc3ccccc3c2c1`: the activity, negative = inhibition was -10% [at 11.4 µM] (inactive). Turning to `COc1ccc(-c2oc3ccccc3c(=O)c2OC(=O)c2ccc(C)cc2)cc1`, the AC50 entry was “inactive”.

On to `c1ccc2c(c1)c1ccccc1n2Cn1c2ccccc2c2ccccc21`, for which the activity, negative = inhibition is -21.4% [at 11.4 µM] (inactive). For the compound `O=C(NCc1ccco1)c1ccc2c(=O)n(-c3ccccc3)c(=S)[nH]c2c1`, the AC50 entry was “inactive”. Consider `CCCc1cc2c(n1Cc1ccc(OC)cc1)C(C)C1CN(C(=O)c3ccccc3)C(C)(C(=O)OC)C21` (configuration not stated), for which the AC50 was 3.16 µM (active). On the same count and under the same terms, the result for `COc1ccc(CNc2cc(-c3ccccc3Cl)ncn2)c(OC)c1` reads 6.31 µM (active); that for `COc1ccccc1CN1CCC2(CC1)CCN(C(C)=O)CC2`, “inactive”; that for `Cn1cc([N+](=O)[O-])c(C(=O)Nc2cc(Oc3cccnc3)cc([N+](=O)[O-])c2)n1`, 0.501 µM (active). Take `CC(C)On1c(SC(C)C)nc2ccccc2c1=O`: the activity, negative = inhibition was 22.8% [at 11.4 µM] (inactive).

Regarding `S=c1[nH]c2cc(Cl)ccc2s1`, the activity, negative = inhibition was -16.9% [at 2.29 µM] (inactive).

Regarding `O=[N+]([O-])c1ccc(CSCc2ccc(Cl)cc2)cc1`, the activity, negative = inhibition was -19.8% [at 11.4 µM] (inactive). On the same count and under the same terms, next, `COc1ccc(CCC(C)NC2C3CC4CC(C3)CC2C4)cc1` (configuration not stated): -2.79% [at 2.29 µM] (inactive); `O=C(O)[C@@H](Cc1c[nH]c2ccccc12)C(=O)NO`: -15.9% [at 11.4 µM] (inactive).

With `Cn1ncc([N+](=O)[O-])c1C(=O)Nc1ccc2c(c1)OCCO2`, the AC50 result was “inactive”. Regarding `FC(F)(F)c1ccc(/C=N/N2CCN(Cc3cccc4ccccc34)CC2)cc1`, the activity, negative = inhibition was 15.5% [at 2.29 µM] (inactive).

Turning to `COc1ccc(CNc2ncnc3ccc(-c4ccc(N(C)C)cc4)cc23)c(OC)c1`, the AC50 was 3.98 µM (active).

For the compound `N#Cc1cccc(-c2cc(-n3ccnc3)ncn2)c1`, the AC50 is 0.398 µM (active). As to `COCCCNC(=O)c1c(NC(=O)c2cccs2)sc2c1CCCC2`, the AC50 was 15.8 µM (active). On to `Cc1noc(C)c1-c1ccc2ncnc(N3CCOCC3)c2c1`, for which the AC50 was 31.6 µM (active). On the same count and under the same terms, the result for `COCCn1c(=O)c(C)nc2cnc(Nc3cccc(OC)c3)nc21` reads 15.8 µM (active); that for `CC(=O)Nc1ccc(C(=O)NNC(=O)CCc2ccccc2)cc1`, “inactive”; that for `COc1ccc(OC)c(NC(=O)[C@H]2CC=CC[C@H]2C(=O)O)c1`, “inactive”. Same read-out and setting: next, `CCCn1c(-c2cccs2)nc2nc3ccccc3nc21`: 10 µM (active); `Cc1nc2ccccc2n1CC(=O)N/N=C\C=C\c1ccccc1`: “inactive”. Take `COc1cccc(Cn2c(=O)c(CCc3ccccc3)nc3cnc(N4CCN(C)CC4)nc32)c1`: the AC50 was 15.8 µM (active). As to `C[N+]1(C)CCC(=C(c2ccccc2)c2ccccc2)CC1`, the AC50 result was “inactive”. Still for that read-out and setting: the result for `CSc1nc(O)c(Cc2ccccc2)c(=O)[nH]1` reads “inactive”. Still for that read-out and setting: next, `Cn1c(Sc2ccc(-c3cccnc3)n2C)ccc1-c1cccnc1`: 0.631 µM (active). `CCOC(=O)C1=C(C)NC(=S)NC1c1cccc(O)c1` (configuration not stated): the half-maximal activity concentration (AC50) is 1 µM (active). In the case of `O=C(CSc1ccc(Cl)cc1)Nc1ccc(N2CCN(C(=O)c3ccc(Cl)cc3)CC2)cc1`, the AC50 was 0.891 µM (active). On the same count and under the same terms, the result for `CCC(=O)N1CCN(C(=O)c2ccccc2)CC1` reads “inactive”; that for `C=CC(=O)NC(NC(=O)C=C)c1ccc(Br)cc1`, “inactive”.
